Bioassay records deposited in PubChem by Broad Institute.
This is a sample that favours compounds with a hit; in the whole collection about 4% have one here.
MITF TRPM1 HTS = activators of MITF-driven TRPM1 promoter reporter, primary screen, cell-based, SK-MEL-5, luciferase, single point; SK-MEL-5 TRPM1-promoter luciferase, 24 h; % of positive control, neutral wells = 0; activation, % at 12.5 µM; 300,000 tested, 0.75% active;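 active = mean activation of at least 80% with every replicate also reaching 80%; inconclusive = mean reaches 80% but some replicate falls short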;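 also: 0% = neutral control wells and 100% = parthenolide positive control wells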
esBAF inh = Bmi1 luciferase reporter increase in mESCs, primary screen, esBAF inhibitor project, mouse ES cells, Bmi1 luciferase knock-in, single point | 350,000 tested, 2% active | 24 h; 100% = twice the neutral-well signal | AID 602393, 2012 | reporter increase, % at 12.5 µM; in the data active = activation above about 40%; inconclusive = no clear call, values can overlap the other calls;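 also: 0% = median of the plate's neutral control wells and 100% = double that signal; a rise in the Bmi1 reporter signal indicates esBAF inhibition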
PAX8 reporter = inhibitors of PAX8-driven TPO luciferase reporter, primary screen, RMG-I cells, single concentration | 360,000 tested, 1.2% active | SteadyGlo, 24 h | AID 652154, 2013 | inhibition, % at 12.6 µM;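 active = mean replicate inhibition at least 60% with every replicate also reaching 60%; inconclusive = only one of the two criteria is met; inactive = mean below 60% and not all replicates reaching 60%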;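 also: luciferase light reporting Pax8 driven TPO promoter activity; plate controls were median of neutral control wells for no effect and mitoxantrone controls for full effect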
TRPM1 prom inh = inhibitors of MITF-dependent TRPM1 promoter reporter, primary screen, cell-based, SK-MEL-5, single point, luciferase. SK-MEL-5 TRPM1 promoter luciferase, 24 h. inhibition, % at 12.5 µM. 330,000 tested, 0.83% active. AID 488899, 2010;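 active = mean inhibition across replicates of 60% or more, whatever share of single replicates reaches that level; inconclusive = some that reach 60%, reason not given; inactive = mean inhibition across replicates below 60%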
Wnt bcat act = Wnt/beta-catenin pathway activators, primary screen, cell-based, plate reader, single point; Wnt/beta-catenin reporter cell assay, activator; activation, % at 9.35 µM; 300,000 tested, 1.2% active; AID 743398, 2014; in the data active = activation above about 30%, passing the limit was not always enough; inconclusive = no clear call, values can overlap the other calls;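 also: 0% = neutral control wells and 100% = positive control wells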
EWS-Fli block = EWS/Fli-driven NR0B1 reporter inhibitors, primary screen, A673 cells, NR0B1 luciferase, luminescence, MLPCN library | 350,000 tested, 0.67% active | AID 651661, 2012 | inhibition, % at 12.6 µM | viability-normalised;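 active = mean inhibition of at least 50% after viability correction, with every replicate also passing that limit; inconclusive = mean reaches 50% but only one of two replicates passes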;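 also: firefly luciferase signal divided by Alamar Blue viability fluorescence both relative to DMSO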
Numbers without * were called inactive.

Results for Cc1cc(O)c(Sc2ncn[nH]2)cc1NS(=O)(=O)c1ccc(Cl)cc1 ?
MITF TRPM1 HTS: 3; esBAF inh: -2; PAX8 reporter: 7; TRPM1 prom inh: -2; Wnt bcat act: -3; EWS-Fli block: 3

What do the screens show for `Cc1ccc(NC(=O)c2noc3c2CCc2ccccc2-3)cc1`?
esBAF inh: 60*; PAX8 reporter: -89; TRPM1 prom inh: -37; Wnt bcat act: 42*

Results for C[C@H](CO)N1C[C@H](C)[C@@H](CN(C)C(=O)Nc2ccccc2)Oc2ccc(NS(=O)(=O)c3cccs3)cc2C1=O ?
PAX8 reporter: -19; EWS-Fli block: -8

Results for COC(=O)c1ccc(C2c3[nH]c4ccccc4c3C[C@H]3C(=O)N(C)CC(=O)N23)cc1 (stereo partly specified) ?
MITF TRPM1 HTS: -7; esBAF inh: -1; PAX8 reporter: 10; TRPM1 prom inh: 9; Wnt bcat act: -1; EWS-Fli block: 6

Results for Cc1cccc(S(=O)(=O)N2CCCCN3[C@H](C2)[C@@H](c2ccc(C#C[C@@H](C)O)cc2)[C@@H]3CO)c1 ?
esBAF inh: 1; PAX8 reporter: -5; EWS-Fli block: 11

Results for COc1ccc2c(CC(=O)N3CCc4ccccc43)coc2c1 ?
MITF TRPM1 HTS: 111*; TRPM1 prom inh: -107

What do the screens show for `CCCCN(C(=O)Cc1cccs1)c1nnc(-c2cccnc2)s1`?
MITF TRPM1 HTS: 99*; esBAF inh: 60*; PAX8 reporter: -135; TRPM1 prom inh: -82; Wnt bcat act: 5

Results for C[C@@H]1CN([C@@H](C)CO)C(=O)c2cc(NS(=O)(=O)c3ccc(Cl)cc3)ccc2O[C@@H]1CN(C)S(=O)(=O)c1ccccc1 ?
esBAF inh: 3; PAX8 reporter: -30; EWS-Fli block: -1

How did C[C@@H]1CN([C@@H](C)CO)C(=O)Cc2cc(NS(=O)(=O)c3ccc(Cl)cc3)ccc2O[C@H]1CN(C)Cc1ccc(-c2ccccc2)cc1 do in these assays?
esBAF inh: 0; PAX8 reporter: 69*; EWS-Fli block: 34

What do the screens show for `COc1ccc2c3c(n(C)c2c1)[C@@H](CO)N(C(=O)Nc1ccc(F)cc1)CC31CCN(Cc2ccccc2F)CC1`?
EWS-Fli block: 18

What do the screens show for `C[C@@H]1CN([C@H](C)CO)S(=O)(=O)c2ccc(-c3cccnc3)cc2O[C@@H]1CN(C)C(=O)C1CCC1`?
esBAF inh: 4; EWS-Fli block: -11

What do the screens show for `Cc1cc(C(=O)Nc2ccc3c(c2)OCO3)no1`?
MITF TRPM1 HTS: 106*; esBAF inh: inconclusive; PAX8 reporter: -182; TRPM1 prom inh: -105; Wnt bcat act: 22

What do the screens show for `CN(C)CCCNC(=O)C[C@H]1CC[C@@H]2[C@H](COc3ccc(NC(=O)C4CCC4)cc3C(=O)N2C)O1`?
esBAF inh: 3; PAX8 reporter: 2; EWS-Fli block: -6

What do the screens show for `O=C(O)c1ccc(NNC(=S)Nc2cc(C(F)(F)F)ccc2Cl)cc1`?
esBAF inh: 54*; PAX8 reporter: -44; Wnt bcat act: 7; EWS-Fli block: -8

How did CCS(=O)(=O)N1CC(=O)N2[C@@H](CO)[C@H](c3ccc(C#CC4CCCCC4)cc3)[C@@H]2C1 do in these assays?
EWS-Fli block: -11

What do the screens show for `Cc1cccc(C)c1Nc1nnc(SCC(=O)c2ccc(Br)s2)s1`?
MITF TRPM1 HTS: -1; PAX8 reporter: -13; TRPM1 prom inh: 0; Wnt bcat act: -11; EWS-Fli block: 75*

How did CCC(=O)NC(=S)Nc1ccc(-c2nc3ccc(C)cc3s2)cc1 do in these assays?
MITF TRPM1 HTS: 113*; esBAF inh: inconclusive; PAX8 reporter: -90; TRPM1 prom inh: -108; Wnt bcat act: 36*

How did O=C(NC1CCCCCC1)c1ccc2c(=O)n3c(nc2c1)CCCCC3 do in these assays?
MITF TRPM1 HTS: 92*; esBAF inh: 21; TRPM1 prom inh: -76

How did COc1ccc(/C(C)=N/NC(=O)c2cccc(S(=O)(=O)N3CCCC3)c2)c(O)c1 do in these assays?
MITF TRPM1 HTS: -73; esBAF inh: -38; PAX8 reporter: 66*; TRPM1 prom inh: 73*; Wnt bcat act: -5; EWS-Fli block: -1

Results for Cc1ccc(/C=N/NC(=O)c2ccc(C(=O)N/N=C/c3ccc(C)s3)o2)s1 ?
MITF TRPM1 HTS: 20; esBAF inh: 11; PAX8 reporter: -7; TRPM1 prom inh: -23; Wnt bcat act: -3

How did CC(=O)N1CC(=O)N2[C@H](C1)[C@H](c1ccc(C#CC(C)C)cc1)[C@@H]2CO do in these assays?
PAX8 reporter: -2; EWS-Fli block: 2

Results for O=[N+]([O-])c1nn(-c2ccc3c(c2)OCCO3)n(O)c1=Nc1ccccc1 ?
MITF TRPM1 HTS: -85; PAX8 reporter: 29; TRPM1 prom inh: 86*; Wnt bcat act: -11; EWS-Fli block: 74*

How did CC(=NNC(=S)N1CCN(C2CCCCCC2)CC1)c1ccccn1 do in these assays?
PAX8 reporter: 94*; TRPM1 prom inh: 83*; Wnt bcat act: -5; EWS-Fli block: 48

How did O=C(C=C=Nc1ccccc1)C(=O)N=C=Cc1ccccc1 do in these assays?
MITF TRPM1 HTS: -83; esBAF inh: -75; PAX8 reporter: 80*; TRPM1 prom inh: 82*; Wnt bcat act: 26; EWS-Fli block: 7

How did O=C(Nc1ccc(F)c(Cl)c1)c1csc([C@H]2C[C@H](O)[C@@H](CO)O2)n1 do in these assays?
esBAF inh: 88*; PAX8 reporter: -93; Wnt bcat act: 40*; EWS-Fli block: -82

How did COc1cccc(C=C2Cc3ccccc3C2=O)c1 do in these assays?
PAX8 reporter: -34; Wnt bcat act: -2; EWS-Fli block: -100

Results for CC(C)NC(=O)COc1ccc(S(=O)(=O)N(C)Cc2ccccc2)cc1 ?
MITF TRPM1 HTS: -4; esBAF inh: -6; PAX8 reporter: -7; TRPM1 prom inh: 6; Wnt bcat act: 44*; EWS-Fli block: 3

Results for CCOC(=O)/C(C#N)=C\c1cc(C)n(-c2ccccc2)c1C ?
esBAF inh: -34; PAX8 reporter: -211; TRPM1 prom inh: -29; Wnt bcat act: 12

What do the screens show for `O=C(N[C@H]1CC[C@@H](CCNS(=O)(=O)c2ccc(F)cc2)O[C@H]1CO)c1cccc(F)c1`?
esBAF inh: 3; EWS-Fli block: -3

How did CC(=O)Nc1ccc(OS(=O)(=O)c2ccccc2C)cc1 do in these assays?
MITF TRPM1 HTS: 9; PAX8 reporter: -14; TRPM1 prom inh: -10; Wnt bcat act: 1; EWS-Fli block: -7

Results for O=[N+]([O-])c1cccc(N=Nc2ccc(O)cc2O)c1 ?
MITF TRPM1 HTS: 4; esBAF inh: -10; PAX8 reporter: 81*; TRPM1 prom inh: -3; Wnt bcat act: -14; EWS-Fli block: -18

What do the screens show for `COc1ccc(S(=O)(=O)Nc2ccc3c(c2)C(=O)N([C@@H](C)CO)C[C@@H](C)[C@H](CN(C)S(=O)(=O)c2c(C)noc2C)OCCCC[C@@H](C)O3)cc1`?
esBAF inh: 9; PAX8 reporter: 28; EWS-Fli block: 10
